We go through 5 molecules from PubChem BioAssay.

“And” between values parts separate entries of the source, which are not always exact repeats. Identical values can stand only once. More than one record can exist for a structure, and the calls need not agree. Some of the results follow. Inconclusive results are not listed. The source made the active and inactive calls.

As a reminder, the inhibition is the drop in the measured response relative to a control, in per cent.

Experiment [1] is described as follows: inhibitors of TNFa-induced NFkB p65 translocation, primary screen, imaging, HUVEC, MLSMR starter and 10KST1 sets (AID 438;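 active = inhibition above 20% together with a positive visual image hit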;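 also: compound added about 3h40 before a 20 min TNFalpha stimulation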;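 as to inhibition: signal is the nuclear over cytoplasmic p65 intensity ratio per well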). The conditions noted are these: HUVEC TNFa-induced p65 nuclear translocation; cell count: measured here: nuclei count (cytotoxicity indicator), at 2.08 µM unless noted; inhibition: at 2 µM, stronger effect = higher value unless noted.
Experiment [2] in a line: inhibitors of mutant huntingtin aggregation, primary screen, imaging, exon1htt(103Q)mCFP cells, high-content imaging (AID 483;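 active = visual image review flags a hit and inhibition of aggregation exceeds 20%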;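 also: compound exposure lasted 3 days before fixation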;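 as to nuclei count: percent of the per-plate median nuclei count of sample wells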). The conditions noted are these: exon1htt(103Q)mCFP cell line, aggregate imaging, at 2 µM; inhibition of aggregation: stronger effect = higher value; nuclei count: measured here: cell count, toxicity.
The nature of experiment [3]: inhibitors of E-selectin induction by TNFa, primary screen, imaging, HUVEC, immunofluorescence, MLSMR starter and 10KST1 sets (AID 487;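 active = visually confirmed hit in the image check and inhibition above 20%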;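 as to inhibition: signal is fraction of cell area covered by stained E-selectin grains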;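 as to nuclei count: 100% = median nuclei count of all wells on the same plate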). The conditions noted are these: HUVEC TNFalpha-induced E-selectin immunofluorescence imaging, at 2 µM; inhibition: stronger effect = higher value; nuclei count: measured here: cell number, toxicity.
Experiment [4] can be described thus: DUSP6 inhibitors restoring Erk phosphorylation by chemical complementation, primary imaging in DUSP6-transfected HeLa (AID 609;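 active = compounds giving at least 50% inhibition in the cell-based MKP-3 phosphatase rescue imaging test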;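 as to inhibition: phospho-Erk level distribution per well compared with pooled transfected vehicle control wells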). As to conditions: HeLa MKP-3 transfected, phospho-Erk imaging KS statistic, at 10 µM.
The target in experiment [5] is Dual specificity protein phosphatase 6 (Homo sapiens) (UniProt Q16828). The experiment is described as above. As to conditions: HeLa MKP-3 transfected, phospho-Erk imaging KS statistic, at 10 µM, stronger effect = higher value.
In experiment [6] the target is Voltage-gated potassium channel subunit beta-2 (Rattus norvegicus) (UniProt P62483). Put plainly: KvBeta enzyme negative modulators, primary screen, biochemical, NADPH fluorescence (AID 622;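 active = fluorescence slope higher than the sample average by over 3 SD, cut at about -0.22 in these data, passing the limit was not always enough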;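 also: slope of raw intensity against log time taken from 70 to 1610 s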). The conditions noted are these: recombinant KvBeta, 4-cyanobenzaldehyde reduction, at 10 µM, stronger effect = higher value.
For experiment [7] the target is unchanged. Put plainly: KvBeta positive modulators, primary screen, biochemical, NADPH fluorescence (AID 623;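 active = NADPH fluorescence slope more negative than the mean of all samples by about 3 SD, 99.7% confidence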;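 also: fluorescence intensity change per second fitted from 20 to 320 s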). As to conditions: Recombinant KvBeta, NADPH fluorescence decrease slope, 10 min; at 10 µM; stronger effect = lower value.
Experiment [8] has as its target Alpha-2C adrenergic receptor (Homo sapiens) (UniProt P18825). Nature of the experiment: modulators of alpha2C/GIRK thallium flux, primary screen, cell-based, HEK293 alpha2C/GIRK1/2 (AID 624;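 active = fluorescence slope after compound addition differing from the mean of all screened samples at 99.7% confidence, in either direction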;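 also: slope of fluorescence ratio to pre-addition baseline per second over 15 to 24 s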). The conditions noted are these: thallium flux BTC fluorescence, at 10 µM, actives lie on both sides.
Experiment [9] in a line: inhibitors of Chlamydomonas gravitaxis, primary screen, whole organism, Chlamydomonas reinhardtii, WT vs cilia-less mutant, absorbance, 96-well (AID 463189).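 Also: 0% = wild type cc124 cells in DMSO and 100% = ciliumless bld1 mutant cells.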 The conditions noted are these: OD600 absorbance, 2 days, at 10 µM, stronger effect = higher value.
Experiment [10] is described as follows: inhibitors of Sendai virus-induced IRF3 signaling, primary screen, TLR/RLR signaling modifier project, cell-based, Sendai virus stimulus, luciferase, 10K MLSCN set (AID 602276;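 active = inhibition at or above 50% at 10 µM; inactive = inhibition below 50%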;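 also: firefly luciferase from ISG56 promoter only with Renilla not read in this screen; 0% = Sendai virus plus DMSO and 100% = medium plus DMSO without virus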). The conditions noted are these: HEK293 RL24 IRF3 luciferase reporter, at 10 µM, stronger effect = higher value.
Experiment [11] in a line: inhibitors of poly I:C-induced TLR3 signaling, primary screen, cell-based, poly I:C stimulus, luciferase, 10K MLSCN set (AID 602277;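 active = inhibition of the reporter signal at or above 50%; inactive = inhibition below 50%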). As to conditions: HEK293-TLR3 RL24 IRF3 luciferase reporter, at 10 µM, stronger effect = higher value. (In general: A reporter such as luciferase makes a cellular process visible.)
The target of experiment [12] is Solute carrier family 12 member 5 (Homo sapiens) (UniProt Q9H2X9). Nature of the experiment: KCC2 modulators in sodium-free buffer, confirmation, cell-based, HEK293 KCC2, thallium flux, secondary assay (AID 1713;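 active = thallium flux slope above the same plate's solvent-only control mean plus 3 SD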). As to conditions: FluoZin2 fluorescence, at 10 µM, stronger effect = higher value.
Another experiment is described as follows: PubChem AID 1714.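 Also: raw slope of fluorescence over initial fluorescence between 10 and 20 s after thallium.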 As to conditions: HEK293-KCC2 + bumetanide/ouabain, thallium flux FluoZin2; at 10 µM; stronger effect = higher value.
Experiment [13] addresses Solute carrier family 12 member 5 (Homo sapiens) (UniProt Q9H2X9). Put plainly: KCC2 modulators without ouabain present, confirmation, cell-based, HEK293 KCC2, thallium flux, FluoZin2, secondary assay 2 (AID 1715;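 active = thallium flux slope more than 3 SD above or below the plate's solvent-only control mean, mostly below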;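 also: raw slope with 0.1% DMSO as baseline and bumetanide as block control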). The conditions noted are these: HEK293-KCC2, thallium flux FluoZin2 fluorescence; at 10 µM; actives lie on both sides.
Experiment [14] in a line: thallium flux modulation in parental HEK cells, confirmation, counter-screen for KCC2 modulator project, cell-based, counterscreen 1 (AID 1716;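 active = thallium flux rate significantly above the same plate's solvent-only control wells, beyond their mean plus 3 SD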). As to conditions: HEK293 parental cells, thallium flux FluoZin2, ouabain; at 10 µM; baseline-ratio fluorescence slope, 10–20 s after thallium.
The target in experiment [15] is Solute carrier family 12 member 5 (Homo sapiens) (UniProt Q9H2X9). Put plainly: KCC2 inhibitors and activators, ouabain retest, confirmation, HEK-KCC2 cells (AID 1717;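 active = thallium flux slope beyond 3 SD from same-plate DMSO control mean in most replicates, usually higher, sometimes lower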;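 also: slope of initial-normalized fluorescence between seconds 10 and 20 after thallium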). As to conditions: HEK293-KCC2, thallium flux FluoZin2 fluorescence, at 10 µM, bidirectional: low = inhibitor, high = activator.
A short description of experiment [16]: native HEK Tl+ uptake effects, second counter-screen – HEK cells, counterscreen 2, counter-screen for KCC2 modulator project, confirmation (AID 1718;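 active = thallium flux slope above the same plate's solvent-control mean plus 3 SD in both duplicate wells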;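 also: run without ouabain in cells lacking the KCC2 cotransporter; slope of fluorescence scaled to its starting value between 10 and 20 s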). The conditions noted are these: HEK293 parental, thallium flux FluoZin-2 fluorescence slope; at 10 µM. In general terms: The purpose of a counterscreen is to sort out artefacts and off-target activity.
Experiment [17] in a line: inhibitors of larval lipid processing in zebrafish, primary screen, whole organism, PED6 fluorescence, gall bladder and intestine (AID 686;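 active = a full or partial loss of lipid-probe fluorescence in the fish gall bladder, intestine or both, judged by eye; inactive = no fluorescence loss, or compound toxic to the fish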;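 also: larvae 5 to 7 days old with five fish per well; signal comes from phospholipase A2 cleavage of quenched PED6 carried via bile; overnight exposure to compound and PED6 before scoring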). The conditions noted are these: Zebrafish larvae PED6 lipid processing, fluorescence scoring.
Setting [18] is: measured here: cell density z-score.
Setting [19] is: measured here: nuclear c-Myc green intensity z-score.
Where [20] appears, read: measured here: nuclear pErk red intensity z-score, stronger effect = higher value.

Dual specificity protein phosphatase 6 (Homo sapiens), sequence (Q16828 whole entry, looked up): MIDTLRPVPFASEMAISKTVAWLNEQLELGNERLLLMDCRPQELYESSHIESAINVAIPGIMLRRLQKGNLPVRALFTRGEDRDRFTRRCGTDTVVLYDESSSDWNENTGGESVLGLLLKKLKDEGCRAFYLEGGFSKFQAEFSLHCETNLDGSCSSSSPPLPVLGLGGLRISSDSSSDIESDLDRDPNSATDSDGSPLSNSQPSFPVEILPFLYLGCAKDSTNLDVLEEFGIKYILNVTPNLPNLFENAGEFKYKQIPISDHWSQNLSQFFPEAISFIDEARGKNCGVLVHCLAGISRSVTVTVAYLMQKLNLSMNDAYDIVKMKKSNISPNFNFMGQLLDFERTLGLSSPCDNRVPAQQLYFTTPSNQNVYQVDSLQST
Voltage-gated potassium channel subunit beta-2 (Rattus norvegicus), sequence (P62483 whole entry, looked up): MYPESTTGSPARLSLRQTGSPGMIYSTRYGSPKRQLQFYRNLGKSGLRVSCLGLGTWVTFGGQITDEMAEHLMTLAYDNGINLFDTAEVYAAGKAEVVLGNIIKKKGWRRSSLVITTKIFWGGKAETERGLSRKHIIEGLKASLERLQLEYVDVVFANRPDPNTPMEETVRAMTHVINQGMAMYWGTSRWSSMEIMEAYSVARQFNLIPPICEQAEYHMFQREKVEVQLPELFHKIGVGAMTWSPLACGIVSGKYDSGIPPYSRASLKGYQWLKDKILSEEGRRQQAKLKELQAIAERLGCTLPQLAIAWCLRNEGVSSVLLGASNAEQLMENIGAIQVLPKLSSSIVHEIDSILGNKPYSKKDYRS
Solute carrier family 12 member 5 (Homo sapiens), sequence (Q9H2X9 whole entry, looked up): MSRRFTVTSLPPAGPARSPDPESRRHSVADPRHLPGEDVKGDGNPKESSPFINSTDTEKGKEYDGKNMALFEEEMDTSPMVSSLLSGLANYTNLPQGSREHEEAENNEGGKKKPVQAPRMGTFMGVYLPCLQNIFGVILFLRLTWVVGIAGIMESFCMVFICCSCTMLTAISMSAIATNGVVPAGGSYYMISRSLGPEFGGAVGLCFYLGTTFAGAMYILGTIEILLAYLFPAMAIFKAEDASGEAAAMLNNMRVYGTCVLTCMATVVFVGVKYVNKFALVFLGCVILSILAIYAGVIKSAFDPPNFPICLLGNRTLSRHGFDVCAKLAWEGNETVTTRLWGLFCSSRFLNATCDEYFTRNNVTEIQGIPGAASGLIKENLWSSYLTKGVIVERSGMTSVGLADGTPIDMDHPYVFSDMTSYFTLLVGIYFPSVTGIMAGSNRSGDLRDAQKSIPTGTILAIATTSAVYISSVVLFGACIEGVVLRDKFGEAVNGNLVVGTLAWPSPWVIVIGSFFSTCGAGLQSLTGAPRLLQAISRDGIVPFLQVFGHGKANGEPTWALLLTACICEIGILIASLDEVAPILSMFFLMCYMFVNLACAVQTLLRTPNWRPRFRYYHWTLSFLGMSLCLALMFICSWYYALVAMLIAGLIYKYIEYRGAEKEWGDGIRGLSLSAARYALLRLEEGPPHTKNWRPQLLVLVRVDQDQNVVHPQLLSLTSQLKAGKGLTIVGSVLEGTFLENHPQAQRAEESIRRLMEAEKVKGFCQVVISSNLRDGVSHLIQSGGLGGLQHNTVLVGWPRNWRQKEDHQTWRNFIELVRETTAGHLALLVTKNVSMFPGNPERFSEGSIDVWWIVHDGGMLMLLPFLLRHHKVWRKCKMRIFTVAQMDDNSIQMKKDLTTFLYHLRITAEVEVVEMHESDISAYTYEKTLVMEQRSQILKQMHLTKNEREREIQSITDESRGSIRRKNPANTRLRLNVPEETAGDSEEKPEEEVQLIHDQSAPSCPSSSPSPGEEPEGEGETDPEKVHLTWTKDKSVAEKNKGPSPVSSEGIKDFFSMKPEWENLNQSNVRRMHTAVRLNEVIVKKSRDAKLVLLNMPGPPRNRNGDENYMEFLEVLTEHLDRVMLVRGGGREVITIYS
Alpha-2C adrenergic receptor (Homo sapiens), sequence (P18825 whole entry, looked up): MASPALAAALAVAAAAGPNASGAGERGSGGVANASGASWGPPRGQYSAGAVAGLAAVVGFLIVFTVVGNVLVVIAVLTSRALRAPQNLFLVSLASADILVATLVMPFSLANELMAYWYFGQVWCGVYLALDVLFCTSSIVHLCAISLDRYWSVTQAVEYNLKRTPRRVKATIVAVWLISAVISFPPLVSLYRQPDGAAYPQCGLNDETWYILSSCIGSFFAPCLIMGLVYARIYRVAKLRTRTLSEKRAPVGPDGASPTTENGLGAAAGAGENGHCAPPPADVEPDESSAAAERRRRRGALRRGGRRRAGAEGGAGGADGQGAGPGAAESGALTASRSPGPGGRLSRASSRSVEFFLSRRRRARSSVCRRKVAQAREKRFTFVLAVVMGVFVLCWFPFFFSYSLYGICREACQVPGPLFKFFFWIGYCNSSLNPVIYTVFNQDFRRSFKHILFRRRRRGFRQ

Molecule `Cc1c2ccncc2c(C)c2c1[nH]c1ccccc12` registered a cell count in experiment [1] of 493. In addition, the inhibition in [1] was -11.8% (inactive); in experiment [3] it was -23% (inactive); in experiment [5], 38.9% (inactive); in experiment [9], 11% (inactive) and 108% (active); in [10], 12.8% (inactive); in [11], 91.8% (active). Also, the inhibition of aggregation in [2] is -178% (inactive). Besides, the nuclei count in experiment [2] was found to be 27.6%; in [3], 100%. The z-score in experiment [4] (setting [18]) is -0.124; in experiment [4] (setting [19]), 0.964; in experiment [4] (setting [20]) it was -1.2. The fluorescence slope in experiment [6] is -0.464 (inactive). Besides, the NADPH fluorescence slope in experiment [7] was -5.8e-09 (inactive). Further, the slope in [8] was 0.0129 (active).

`C[N+]1(C)CCc2cc3c(cc2[C@H]1[C@@H]1OC(=O)c2c1ccc1c2OCO1)OCO3` displayed a cell count in experiment [1] of 633. Also, the inhibition in experiment [1] was 1.1% (inactive); in experiment [3], -58% (inactive); in experiment [5], 19.2% (inactive); in [9] it was 6.58% (inactive) and 16.9% (inactive); in experiment [10], 12.6% (inactive); in experiment [11], 45.3% (inactive). Besides, the inhibition of aggregation in [2] is -10.4% (inactive). The nuclei count in experiment [2] amounted to 110%; in experiment [3] it was 109%. Moreover, the z-score in [4] (setting [18]) was 0.571; in experiment [4] (setting [19]) it was -0.122; in experiment [4] (setting [20]), -0.447. In [6], the fluorescence slope is -0.486 (inactive). Also, the NADPH fluorescence slope in experiment [7] was -3.8e-05 (inactive). In addition, the slope in experiment [8] was 0.00504 (inactive).

Turning to `COc1cc(-n2c(=S)[nH]c3ccc(C)cc3c2=O)c(Cl)cc1Cl`, in experiment [12], the normalised thallium flux (F/F0 slope) was 0.0155 (active). The normalized thallium flux is 0.0563 (active) in “PubChem AID 1714” and 0.0344 (inactive) in experiment [13]. For the same molecule, the thallium flux rate (normalised fluorescence) in experiment [14] is 0.0674 (active). In experiment [15], the raw Tl+ flux slope (below DMSO = inhibition, above = activation) is 0.0437 (active). For the same molecule, in [16], the thallium flux slope was 0.0196 (active).

The molecule `COc1ccc(OC)c([C@@H](O)[C@H](C)NC(C)(C)C)c1` showed a cell count in [1] of 671. For the same molecule, the inhibition is -4.8% (inactive) in experiment [1]; -81.3% (inactive) in experiment [3]; 23.2% (inactive) in experiment [5]; 17.4% (inactive) in experiment [9]; 2.13% (inactive) in experiment [10]; 33.4% (inactive) in [11]. In experiment [2], the inhibition of aggregation is -2.8% (inactive). Also, the nuclei count is 95.5% in [2] and 138% in experiment [3]. The z-score in [4] (setting [18]) was found to be 0.193; in experiment [4] (setting [19]), 0.685; in experiment [4] (setting [20]) it was 0.252. Also, the fluorescence slope in experiment [6] is -0.517 (inactive). Moreover, the NADPH fluorescence slope in experiment [7] is -5.7e-05 (inactive). Besides, the slope in experiment [8] was 0.00439 (inactive). Also, the result in [17] was inactive.

As to `Cc1ccc2c(c1)[C@@H]1CN(C)CC[C@@H]1N2C(=O)Nc1cccc(C(F)(F)F)c1`, the cell count in [1] was found to be 378. For the same molecule, the inhibition in experiment [1] was -9.8% (inactive); in experiment [3], -93.8% (inactive); in experiment [5], -4.78% (inactive); in [9], 4.34% (inactive); in [10] it was 20.1% (inactive); in experiment [11], 23.5% (inactive). Moreover, in [2], the inhibition of aggregation was -11.2% (inactive). For the same molecule, the nuclei count in experiment [2] came out at 94.1%; in experiment [3] it was 95.7%. Moreover, the z-score in experiment [4] (setting [18]) came to 1.48; in [4] (setting [19]) it was 0.568; in [4] (setting [20]) it was 0.647. Moreover, in experiment [6], the fluorescence slope is -0.508 (inactive). In addition, the NADPH fluorescence slope in [7] is -0.000528 (active). In addition, the slope in [8] was 0.0079 (inactive).
